# According to the supplement of paper PMC12067093, “Discovery and optimisation of a covalent ligand for TRIM25 and its application to targeted protein ubiquitination” (Chemical Science, 2025):
# About 21,000 targets were measured; listed, in parts, are those with the largest changes and a random draw of the rest.
# Compound: CC1Cc2ccccc2N1C(=O)C1CCCN(C1)C(=O)CCl (mixture of isomers) [TRIM25 ligand 11 (diastereomer mixture)]
# Test: probe-labelled cysteine peptide fold change vs DMSO (competition) (log2 fold change); higher = less target engagement (more negative = stronger competition)
# Conditions: THP-1, incubation time: 4 h
# 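Note: competitive chemoproteomic profiling in live THP-1 cells with an iodoacetamide desthiobiotin (IA-DTB) probe, comparing probe-labelled peptide intensities in compound-treated cells against DMSO-treated controls.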
# Sequence of UniProt P32121 (P32121 whole entry, looked up): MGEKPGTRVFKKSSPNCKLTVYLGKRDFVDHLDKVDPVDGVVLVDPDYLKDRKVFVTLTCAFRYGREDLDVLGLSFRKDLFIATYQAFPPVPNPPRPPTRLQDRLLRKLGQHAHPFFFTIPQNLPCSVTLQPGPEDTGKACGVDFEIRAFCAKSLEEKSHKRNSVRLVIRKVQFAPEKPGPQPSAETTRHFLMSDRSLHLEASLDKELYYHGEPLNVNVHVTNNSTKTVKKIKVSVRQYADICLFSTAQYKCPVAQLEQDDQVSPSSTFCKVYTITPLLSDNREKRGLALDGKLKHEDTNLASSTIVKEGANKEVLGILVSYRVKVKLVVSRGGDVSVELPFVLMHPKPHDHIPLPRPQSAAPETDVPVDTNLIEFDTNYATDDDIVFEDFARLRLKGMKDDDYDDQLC
# Sequence of UniProt O14497 (O14497 whole entry, looked up): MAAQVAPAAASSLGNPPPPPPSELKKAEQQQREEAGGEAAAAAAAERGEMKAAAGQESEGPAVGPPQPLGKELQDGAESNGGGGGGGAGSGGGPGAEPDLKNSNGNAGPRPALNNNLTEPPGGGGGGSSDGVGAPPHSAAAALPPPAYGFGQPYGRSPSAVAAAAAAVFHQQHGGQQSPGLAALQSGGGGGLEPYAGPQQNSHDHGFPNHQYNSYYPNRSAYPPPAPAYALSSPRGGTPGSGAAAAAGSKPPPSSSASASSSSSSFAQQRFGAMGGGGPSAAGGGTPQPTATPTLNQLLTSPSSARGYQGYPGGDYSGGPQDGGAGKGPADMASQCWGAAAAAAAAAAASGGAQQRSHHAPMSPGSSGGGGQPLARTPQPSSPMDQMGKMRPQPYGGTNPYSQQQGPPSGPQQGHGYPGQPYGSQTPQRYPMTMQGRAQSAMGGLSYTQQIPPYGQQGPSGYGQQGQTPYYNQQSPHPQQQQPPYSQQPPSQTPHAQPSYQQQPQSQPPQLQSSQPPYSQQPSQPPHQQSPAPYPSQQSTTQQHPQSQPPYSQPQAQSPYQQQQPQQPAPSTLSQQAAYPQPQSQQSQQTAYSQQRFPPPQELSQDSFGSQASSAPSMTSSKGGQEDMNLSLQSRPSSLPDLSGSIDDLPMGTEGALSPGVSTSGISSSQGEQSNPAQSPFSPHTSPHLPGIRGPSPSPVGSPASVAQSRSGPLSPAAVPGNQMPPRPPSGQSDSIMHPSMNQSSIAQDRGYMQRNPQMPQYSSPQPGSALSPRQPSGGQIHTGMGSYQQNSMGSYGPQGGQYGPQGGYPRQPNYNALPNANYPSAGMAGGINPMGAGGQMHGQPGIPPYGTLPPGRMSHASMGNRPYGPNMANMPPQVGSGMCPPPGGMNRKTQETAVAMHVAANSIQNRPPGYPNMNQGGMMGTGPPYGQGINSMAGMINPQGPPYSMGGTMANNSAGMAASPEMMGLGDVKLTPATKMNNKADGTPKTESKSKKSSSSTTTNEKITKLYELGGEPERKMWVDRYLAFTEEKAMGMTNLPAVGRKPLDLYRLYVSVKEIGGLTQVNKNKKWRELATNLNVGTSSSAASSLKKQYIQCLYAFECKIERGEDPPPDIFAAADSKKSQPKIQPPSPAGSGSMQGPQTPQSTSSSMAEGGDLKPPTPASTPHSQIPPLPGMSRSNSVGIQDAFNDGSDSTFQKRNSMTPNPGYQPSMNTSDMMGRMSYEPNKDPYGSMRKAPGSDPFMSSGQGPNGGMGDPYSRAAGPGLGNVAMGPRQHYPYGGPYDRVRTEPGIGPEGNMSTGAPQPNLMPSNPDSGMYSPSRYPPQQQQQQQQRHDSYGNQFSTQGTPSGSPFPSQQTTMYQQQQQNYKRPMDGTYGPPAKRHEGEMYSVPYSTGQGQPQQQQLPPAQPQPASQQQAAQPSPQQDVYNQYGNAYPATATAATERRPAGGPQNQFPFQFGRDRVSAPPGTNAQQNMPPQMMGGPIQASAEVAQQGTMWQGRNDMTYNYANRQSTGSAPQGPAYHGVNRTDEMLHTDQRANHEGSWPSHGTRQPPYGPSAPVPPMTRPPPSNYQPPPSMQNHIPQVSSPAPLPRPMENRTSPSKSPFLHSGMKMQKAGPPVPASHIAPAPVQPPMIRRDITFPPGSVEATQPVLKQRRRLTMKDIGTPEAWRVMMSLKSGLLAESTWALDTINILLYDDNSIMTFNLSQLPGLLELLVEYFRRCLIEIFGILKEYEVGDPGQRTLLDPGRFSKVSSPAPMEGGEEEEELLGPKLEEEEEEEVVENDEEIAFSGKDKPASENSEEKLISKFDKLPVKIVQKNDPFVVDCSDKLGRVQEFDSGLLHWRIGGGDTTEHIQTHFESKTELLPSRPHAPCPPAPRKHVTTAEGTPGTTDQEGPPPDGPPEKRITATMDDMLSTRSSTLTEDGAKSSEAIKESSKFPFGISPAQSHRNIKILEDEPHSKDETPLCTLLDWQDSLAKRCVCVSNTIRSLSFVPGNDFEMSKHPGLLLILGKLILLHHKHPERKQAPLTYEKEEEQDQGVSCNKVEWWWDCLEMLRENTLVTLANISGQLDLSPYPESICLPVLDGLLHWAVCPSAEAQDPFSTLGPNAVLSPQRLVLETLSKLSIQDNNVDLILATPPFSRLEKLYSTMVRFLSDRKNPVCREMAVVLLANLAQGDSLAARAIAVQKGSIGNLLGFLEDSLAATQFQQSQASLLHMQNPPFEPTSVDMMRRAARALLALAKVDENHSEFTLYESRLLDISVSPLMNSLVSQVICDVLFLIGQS
# Sequence of UniProt A9YTQ3 (A9YTQ3 whole entry, looked up): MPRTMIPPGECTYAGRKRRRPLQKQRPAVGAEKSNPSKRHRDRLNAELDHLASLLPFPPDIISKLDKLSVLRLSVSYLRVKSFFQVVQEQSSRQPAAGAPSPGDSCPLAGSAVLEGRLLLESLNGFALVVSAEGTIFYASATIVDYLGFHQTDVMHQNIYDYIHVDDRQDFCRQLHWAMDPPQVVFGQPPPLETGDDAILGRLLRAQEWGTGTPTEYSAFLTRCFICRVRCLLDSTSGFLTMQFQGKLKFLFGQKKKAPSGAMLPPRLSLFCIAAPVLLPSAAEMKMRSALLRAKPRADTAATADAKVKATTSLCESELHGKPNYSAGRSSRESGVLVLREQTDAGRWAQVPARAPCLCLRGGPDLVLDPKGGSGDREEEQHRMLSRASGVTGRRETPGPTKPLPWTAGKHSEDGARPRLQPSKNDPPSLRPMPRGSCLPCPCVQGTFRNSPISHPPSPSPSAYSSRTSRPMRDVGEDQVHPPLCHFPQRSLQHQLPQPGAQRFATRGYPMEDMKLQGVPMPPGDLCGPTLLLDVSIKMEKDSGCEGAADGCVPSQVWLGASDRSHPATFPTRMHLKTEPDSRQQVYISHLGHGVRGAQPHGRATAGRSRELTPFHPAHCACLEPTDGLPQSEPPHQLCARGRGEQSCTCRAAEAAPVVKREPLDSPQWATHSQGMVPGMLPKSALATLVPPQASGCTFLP
# Sequence of UniProt P02749 (P02749 whole entry, looked up): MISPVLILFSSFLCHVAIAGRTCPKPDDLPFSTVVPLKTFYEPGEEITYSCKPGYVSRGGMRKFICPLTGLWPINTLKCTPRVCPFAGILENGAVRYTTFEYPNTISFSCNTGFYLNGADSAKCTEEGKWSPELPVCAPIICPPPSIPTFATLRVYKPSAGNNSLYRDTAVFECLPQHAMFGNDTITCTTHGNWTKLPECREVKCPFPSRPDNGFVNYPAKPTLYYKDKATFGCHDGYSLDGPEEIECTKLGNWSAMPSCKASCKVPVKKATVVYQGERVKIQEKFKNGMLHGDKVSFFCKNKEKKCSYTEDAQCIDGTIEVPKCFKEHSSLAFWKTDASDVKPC
# Sequence of UniProt Q92619 (Q92619 whole entry, looked up): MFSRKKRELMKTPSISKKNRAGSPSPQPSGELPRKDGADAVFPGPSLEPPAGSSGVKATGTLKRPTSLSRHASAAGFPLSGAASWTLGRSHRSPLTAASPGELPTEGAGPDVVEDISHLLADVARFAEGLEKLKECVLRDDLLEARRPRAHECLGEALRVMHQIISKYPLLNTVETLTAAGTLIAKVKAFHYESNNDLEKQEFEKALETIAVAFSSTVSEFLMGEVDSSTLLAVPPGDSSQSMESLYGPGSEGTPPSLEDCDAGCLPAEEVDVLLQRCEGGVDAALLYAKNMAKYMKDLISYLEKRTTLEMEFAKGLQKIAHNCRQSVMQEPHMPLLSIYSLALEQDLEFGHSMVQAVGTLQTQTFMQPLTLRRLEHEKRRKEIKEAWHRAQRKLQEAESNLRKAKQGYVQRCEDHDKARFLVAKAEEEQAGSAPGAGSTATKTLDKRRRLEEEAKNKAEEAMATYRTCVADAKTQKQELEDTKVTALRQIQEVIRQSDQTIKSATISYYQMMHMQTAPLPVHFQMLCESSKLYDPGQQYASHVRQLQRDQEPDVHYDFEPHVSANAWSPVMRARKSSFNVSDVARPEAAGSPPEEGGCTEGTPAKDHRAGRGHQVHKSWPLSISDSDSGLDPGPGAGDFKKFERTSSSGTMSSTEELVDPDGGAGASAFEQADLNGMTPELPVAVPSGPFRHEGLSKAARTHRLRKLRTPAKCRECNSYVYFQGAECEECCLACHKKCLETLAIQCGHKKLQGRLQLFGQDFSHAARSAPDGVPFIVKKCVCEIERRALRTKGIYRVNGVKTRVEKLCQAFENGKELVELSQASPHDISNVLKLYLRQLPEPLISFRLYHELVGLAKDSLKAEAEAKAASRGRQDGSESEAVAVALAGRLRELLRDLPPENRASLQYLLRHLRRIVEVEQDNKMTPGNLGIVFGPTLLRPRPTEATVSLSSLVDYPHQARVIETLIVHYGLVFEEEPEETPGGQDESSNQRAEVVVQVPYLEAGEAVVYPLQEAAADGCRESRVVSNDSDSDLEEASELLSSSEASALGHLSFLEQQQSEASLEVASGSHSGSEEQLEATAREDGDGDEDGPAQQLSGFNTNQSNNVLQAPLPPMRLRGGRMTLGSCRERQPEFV
# Sequence of UniProt Q99766 (Q99766 whole entry, looked up): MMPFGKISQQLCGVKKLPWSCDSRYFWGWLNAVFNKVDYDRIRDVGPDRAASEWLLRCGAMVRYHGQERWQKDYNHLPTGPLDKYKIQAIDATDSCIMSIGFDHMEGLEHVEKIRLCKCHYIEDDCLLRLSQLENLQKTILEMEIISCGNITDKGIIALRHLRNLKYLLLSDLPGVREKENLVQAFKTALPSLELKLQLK
Target,probe-labelled cysteine peptide fold change (10 µM),probe-labelled cysteine peptide fold change (50 µM)
ARRB2_P32121_270_CPVAQLEQDDQVSPSSTFCK (UniProt P32121),0.677,0.57
AIP_O00170_78_LPVWETIVCTMR (UniProt O00170),-0.126,1.17
ARHGAP45_Q92619_528_SATISYYQMMHMQTAPLPVHFQMLCESSK (UniProt Q92619),-0.132,-0.236
ATF6_P18850_321_ESACQSR<|>ATF6B_Q99941_340_ESACQSR (UniProt Q99941+P18850),0.753,1.73
ANKRD50_Q9ULJ7_113_QALAFHFCK (UniProt Q9ULJ7),0.472,0.778
ARPC1B_O15143_26_TQIAICPNNHEVHIYEK (UniProt O15143),0.062,0.00851
ATP5S_Q99766_134_CHYIEDDCLLR (UniProt Q99766),-0.0886,0.0874
ANKRD10_Q9NXR5_140_SGSLECISALVANGAHVDLR (UniProt Q9NXR5),-0.314,-0.119
ANXA11_P50995_384_FNAVLCSR (UniProt P50995),-0.0174,-0.0325
APTX_Q7Z2E3_161_DAAQEAEAGTGLEPGSNSGQCSVPLK (UniProt Q7Z2E3),0.282,-0.342
ARHGAP25_P42331_154_VAGTPCGVFGQR (UniProt P42331),0.0288,-0.103
ASAP1_Q9ULH1_652_QTALGNTVLHYCSMYSKPECLK (UniProt Q9ULH1),0.0362,0.157
ARSA_P15289_493_GEDPALQICCHPGCTPR (UniProt P15289),0.139,0.309
BCAT1_P54687_338_EMFGSGTACVVCPVSDILYK (UniProt P54687),0.15,0.0428
ARFGEF2_Q9Y6D5_76_YFLPFELACQSK<|>ARFGEF1_Q9Y6D6_88_YFLPFELACQSK (UniProt Q9Y6D6+Q9Y6D5),-0.179,-0.147
ATP5F1A_P25705_244_KLYCIYVAIGQK (UniProt P25705),-0.433,0.0534
AMPD2_Q01433_107_SLPGPAPCLK (UniProt Q01433),-0.11,-0.295

Target,probe-labelled cysteine peptide fold change (10 µM),probe-labelled cysteine peptide fold change (50 µM)
ARPC1B_O15143_227_VAWVSHDSTVCLADADK (UniProt O15143),0.316,0.0213
AGPS_O00116_226_IVNLACK (UniProt O00116),0.221,0.311
AHRR_A9YTQ3_485_DVGEDQVHPPLCHFPQR (UniProt A9YTQ3),0.678,0.583
AKAP17A_Q02040_17_AAATIVHDTSEAVELCPAYGLYLK (UniProt Q02040),0.583,0.399
APOH_P02749_124_CTEEGK (UniProt P02749),0.632,0.551
ALG11_Q2TAA5_72_NQMVIAFFHPYCNAGGGGER (UniProt Q2TAA5),-0.0377,-0.618
ANAPC11_Q9NYG5_76_WLHAQQVQQHCPMCR (UniProt Q9NYG5),-0.122,0.153
ATIC_P31939_101_VVACNLYPFVK (UniProt P31939),-0.0132,0.0726
BIN2_Q9UBW5_205_IGCYVTIFQNISNLR (UniProt Q9UBW5),0.21,0.194
ARID1A_O14497_2043_EEEQDQGVSCNK (UniProt O14497),0.662,0.268
ARF6_P62330_90_HYYTGTQGLIFVVDCADRDRIDEAR (UniProt P62330),-0.368,0.0425
ASMTL_O95671_274_AEAGEAGQATAEAECHR (UniProt O95671),-0.103,-0.158
ATP6V1A_P38606_138_WDFTPCK (UniProt P38606),-0.198,-0.819
AKAP8_O43823_392+395_IQFACSVCK (UniProt O43823),-0.0142,0.0345
AP2A1_O95782_492_TVFEALQAPACHENMVK (UniProt O95782),0.179,0.0904
ANTXR1_Q9H6X2_257_VLCSFK (UniProt Q9H6X2),0.067,0.257
